Experimental findings from PubChem BioAssay (NCATS) are described below.

Results filed as inconclusive are left out. Values without a mark were called inactive. Activity calls are given as the source filed them. Calls follow the shape of the dose curve; as a rule, active = well fitted cell-killing curve with a large enough effect; inconclusive = small, poorly fitted or top-dose-only effect; inactive = flat fitted curve, though single readings scatter.
% is scaled to controls: 0 for no effect and ±100 for the full control effect; potency is read from the fitted curve at half-maximal effect.

A short description of this test: Cellular viability qHTS for adrenocortical cancer (ACC) cell line SW-13 (AID 1963989). Also: nearly all actives have a fitted effect of over 65% in size.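 As to activity (max response): cells grown in serum-free medium with ITS supplement.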 The conditions noted are these: SW-13 ACC cells viability, CellTiter-Glo, 48 h; activity (max response): stronger effect = lower value. The procedure, abridged: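 48 h treatment, SW-13 in ITS/DMEM serum-free; doses up to 46 uM; readout CellTiter-Glo luminescence; curve fit four-parameter logistic.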
(qHTS replaces the single test concentration by a dilution series.)
For the compound `c1cc2ccc3cccc4ccc(c1)c2c34`, the activity (max response) was -9.29%.
Consider `CNCC(=O)c1ccc(O)c(O)c1`, for which the activity (max response) is 2.58%.
`CCOC(=O)C1(c2ccccc2)CCN(CCc2ccc(N)cc2)CC1`: the activity (max response) is -18.4%.
In the case of `CC(=O)[C@H]1CC[C@H]2[C@@H]3CC[C@H]4C[C@H](O)CC[C@]4(C)[C@H]3C(=O)C[C@]12C`, the activity (max response) is 0.908%.
Turning to `CCCN(CCC)C(=O)Cc1c(-c2ccc(Cl)cc2)nc2ccc(Cl)cn12`, the activity (max response) is -9.21%.
`C=C[C@H]1CN2CCC1C[C@@H]2[C@@H](O)c1ccnc2ccccc12` (some centres undefined): the activity (max response) is -20.5%.
Consider `COC(=O)[C@]12CCC(C)(C)C[C@H]1[C@H]1C(=O)C=C3[C@@]4(C)C=C(C#N)C(=O)C(C)(C)[C@@H]4CC[C@@]3(C)[C@]1(C)CC2`, for which the Potency was 6.31 µM (active).
On to `C[C@]12CC[C@H]3[C@@H](CCC4=CC(=O)CC[C@@H]43)[C@@H]1CC[C@@H]2OC(=O)CCC1CCCCC1`, for which the activity (max response) was -4.2%.
On to `Nc1c(Cl)c(Cl)c(Cl)c(Cl)c1Cl`, for which the activity (max response) is -9.89%.
In the case of `CC[C@@H](CO)NC(=O)[C@@H]1C=C2c3cccc4[nH]cc(c34)C[C@H]2N(C)C1`, the activity (max response) was -27.7%.
With `CCOP(=S)(OCC)Oc1ccc2c(C)c(Cl)c(=O)oc2c1`, the activity (max response) was 7.58%.
Turning to `CCN(CCO)CCn1c(Cc2ccccc2)nc2c1c(=O)n(C)c(=O)n2C`, the activity (max response) was 7.74%.
For `COc1cc(C)[nH]c(=O)c1CNC(=O)c1c(C)n([C@H](C)C2CCN(CC(F)(F)F)CC2)c2ccccc12`, the activity (max response) is 8.69%.
For the compound `Oc1ccccc1-c1ccccc1`, the activity (max response) was -7.15%.
